Results reported in PubChem BioAssay (NCATS).
Records with an inconclusive call do not appear. Unmarked numbers belong to inactive results. The call rests on the fitted dose curve; in most records, active means well fitted cell-killing curve with a large enough effect; inconclusive means small, poorly fitted or top-dose-only effect, or effect the other way; inactive means flat fitted curve, though single readings scatter.

Test system: C33A
Test: Primary qHTS to identify gynecologic anti-cancer compounds using libraries of approved drugs and bioactive compounds (AID 1345084); further: nearly all actives have a fitted effect of over 55% in size
Conditions: Gynecologic cancer cell panel viability, ATPlite luminescence, 48 h; series mostly up to 57.5 µM; activity change, negative = cytotoxicity: at the top concentration
Procedure, shortened: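 Five-concentration response, 48 h; readout is ATP-driven luciferase luminescence.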
On the % scale 0 is the no-effect control and ±100 the full control effect.

Row | SMILES | activity change, negative = cytotoxicity
1 | O=C(Cc1ccccc1)OC[C@H]1O[C@H](O[C@H]2O[C@H](CO)[C@@H](O)[C@H](O)[C@H]2O)[C@H](O)[C@@H](O)[C@@H]1O | 0.379% [at 25.3 µM]
2 | CC1=C2C[C@H]3OC(=O)[C@H](O)[C@@]4(O)[C@@H](C)[C@@H](O)[C@H](O)C([C@@]2(C)[C@H](O)[C@@H](O)C1)[C@@]34C (stereo partly specified) | 0.963% [at 38.5 µM]
3 | CC1CC(=O)C2=C(O1)OC1(C)CCC3C(C)(C)C4OC4C(=O)C3(C)C1C2 (stereo unspecified) | -1.61% [at 38.5 µM]
4 | COc1ccnc(CCc2nc3ncccc3[nH]2)c1 | 3.55%
5 | C/C(=C/CO)CC[C@H]1[C@]2(C)C[C@H](O)CC(C)(C)[C@H]2CC[C@]1(C)O | -6.52% [at 38.5 µM]
6 | COc1c2c(c(C)c3c1C(=O)OC3)OC1(C)CC(O)C34OC(O)(CCC3(C)C1C2)OC4(C)C (stereo unspecified) | -4.89% [at 25.3 µM]
7 | COC(=O)[C@]1(Cc2ccc(O)c(CC=C(C)C)c2)OC(=O)C(O)=C1c1ccc(O)cc1 | -1.05% [at 25.3 µM]
8 | COc1cnc(-c2ccc(Cn3c(CC(C)(C)C(=O)O)c(SC(C)(C)C)c4cc(OC[C@@H]5Cc6ccccc6N5C(C)=O)ccc43)cc2)nc1 | 18% [at 38.5 µM]
9 | CCC(C)C(=O)O[C@H]1C[C@](C)(O)[C@]23OC(C)(C)[C@H](C[C@H](OC(=O)c4ccccc4)[C@]2(COC(C)=O)[C@H]1OC(=O)C(C)CC)[C@H]3OC(C)=O (stereo partly specified) | 8.72% [at 25.3 µM]
10 | CC1CC2(O)OC(=O)C3=C2C(CCC3)[C@@]12C[C@@H](c1ccoc1)OC2=O (stereo partly specified) | -6.5% [at 38.5 µM]
11 | COc1cc(C(C)=O)ccc1O[C@@H]1O[C@H](CO)[C@@H](O)[C@H](O)[C@H]1O | -12.7% [at 38.5 µM]
12 | COC(=O)C1=COC(OC2OC(CO)C(O)C(O)C2O)C2C(C)C(OC(C)=O)C(OC(=O)c3ccccc3)C12 (stereo unspecified) | 6.75% [at 25.3 µM]
13 | COc1ccnc2[nH]cc(C(=O)C(=O)N3CCN(C(=O)c4ccccc4)CC3C)c12 (stereo unspecified) | 18.3%
14 | C[C@@H]1O[C@@H](O[C@H]2[C@H](O)[C@@H](O)[C@H](OC[C@H]3O[C@@H](OC(=O)[C@]45CCC(C)(C)C[C@H]4C4=CCC6[C@@]7(C)C[C@@H](O)[C@H](O)[C@@](C)(CO)C7[C@H](O)C[C@@]6(C)[C@]4(C)CC5)[C@H](O)[C@@H](O)[C@@H]3O)O[C@@H]2CO)[C@H](O)[C@H](O)[C@H]1O (stereo partly specified) | 15% [at 11.6 µM]
15 | O=C(CC1CC(c2ccc(F)cc2F)=NO1)N1CCOCC1 (stereo unspecified) | 10%
16 | COC(=O)C1=CO[C@@H](O[C@@H]2O[C@H](CO)[C@@H](O)[C@H](O)[C@H]2O)[C@@H]2[C@@H](C(=O)O)CC[C@H]12 | 8.57% [at 25.3 µM]
17 | C[C@@H]1O[C@@H](OC2C(CO)OC(OCC3OC(OC(=O)[C@]45CCC(C)(C)CC4C4=CCC6[C@@]7(C)CC[C@@H](O)[C@](C)(C(=O)O)C7CC[C@@]6(C)[C@]4(C)CC5)C(O)C(O)C3O)C(O)C2O)[C@H](O)[C@H](O)[C@H]1O (stereo partly specified) | 1.71% [at 11.6 µM]
18 | OC[C@H]1O[C@@H](OC[C@H]2O[C@@H](OCc3ccccc3)[C@H](O)[C@@H](O)[C@@H]2O)[C@H](O)[C@@H](O)[C@@H]1O | -8.85% [at 25.3 µM]
19 | COC1OC(O)C2(CCC3(O2)C(C)CC2OC(=O)C4(C)CCCC3(C)C24)C1O (stereo unspecified) | 14.1% [at 38.5 µM]
20 | C=C1C(OC(C)=O)C(=O)C2C(C)(C)C(O)CCC2(C)C1CC(OC(C)=O)/C(C)=C/COC(C)=O (stereo unspecified) | -1.69% [at 25.3 µM]
21 | C/C(=C\CO)CC/C=C(\C)C(=O)O[C@@H]1O[C@H](CO)[C@@H](O)[C@H](O)[C@H]1O | 9.52% [at 38.5 µM]
22 | CC(=O)c1c(C)cccc1O[C@@H]1O[C@H](CO)[C@@H](O)[C@H](O)[C@H]1O | 5.46% [at 38.5 µM]
23 | CC(=O)O[C@@H]1C=C2[C@H](CC[C@@]3(C)[C@@]2(O)CC[C@H]2Cc4c([nH]c5ccccc45)[C@@]23C)O[C@@H]1C(C)(C)O | 9.38% [at 25.3 µM]
24 | C=CC1(C)CC=C2C(CCC3C(C)(C(=O)O)CCCC23C)C1 (stereo unspecified) | 3.09%
25 | CC(C)c1ccc2c(c1)C(=O)CC1C(C)(C(=O)O)CCCC21C (stereo unspecified) | 24.6% [at 38.5 µM]
26 | CC(C)CC(=O)O[C@@H]1O[C@H](CO)[C@@H](O[C@H]2O[C@H](C)[C@@H](N[C@H]3C=C(CO)[C@@H](O[C@H]4O[C@H](CO)[C@@H](O[C@H]5O[C@H](CO)[C@@H](O[C@H]6O[C@H](CO)[C@@H](O)[C@H](O)[C@H]6O)[C@H](O)[C@H]5O)[C@H](O)[C@H]4O)[C@H](O)[C@H]3O)[C@H](O)[C@H]2O)[C@H](O)[C@H]1O | 5.03% [at 11.6 µM]
